Results from ChEMBL document CHEMBL3988442, “University of Dundee, Small-Polar-MMV Screening Library” (2021).

Molecular target: AMP-activated protein kinase, AMPK (Homo sapiens) (UniProt P54646+O43741+P54619+Q9UGJ0+Q9Y478+Q13131+Q9UGI9)
Experiment: AMP-dependent Kinase enzyme assay. An in vitro enzyme assay that detects ADP turnover that is directly proportional to AMPK activity. This uses naive AMPK that is activated during the assay with MK-8722
Assay type: functional
Set-up: scale not given: direction of the effect not stated beside the values
Conditions: 30 µM

Structure (SMILES)	Percent Effect [%]
CN(C)Cc1cccc(-c2cccnc2C(=O)NCC2CC2)c1	20.3
Cc1ccnc2c1NC(=O)CN2C(=O)CCC(F)(F)F	1.79
CCC(=O)c1cccc(S(=O)(=O)NC(C)C#N)c1 (stereo not given)	-2.44
O=C(O)[C@@H]1CN(CCOCCO)C[C@H]1c1ccccc1	1.29
CCNC(=O)C1CCN(Cc2ccccc2OCC(F)(F)F)CC1	-3.27
CCc1ccc(N2CCC(NS(=O)(=O)N(CC)CC)CC2)cc1	1.78
Cc1ccc(-n2ncc3c2CCCC3N)cc1C (stereo not given)	16.9
CN(CC(=O)NCC(=O)Nc1ccc(F)cc1)Cc1cccs1	-1.85
CCN(CC)C(CNC(=O)c1ccc(-n2cncn2)cc1)c1ccsc1 (stereo not given)	-4.43
CC(C)(C)c1noc(CCCC(=O)N2CCNC(=O)CC2)n1	-2.76
Cc1c(C(=O)N(C)C)cccc1N(C)S(C)(=O)=O	11.2
CC(C)OCCS(=O)(=O)N1CCN(Cc2ccco2)CC1	-2.52
Cc1cc(C)nc(N2CC[C@H](Oc3ccccc3F)[C@@H](O)CC2)n1	21.5
O=C(O)c1ccn(-c2ccc(NC(=O)c3ccccc3Cl)cc2)n1	5.04
CCN(CC1CCCO1)C(=O)NCCNC(=O)c1ccccc1F (stereo not given)	1.37
COCCNC(=O)N1CCOCC1c1c(C)nn(C)c1C (stereo not given)	-0.499
Cc1cc(CN(C)C(=O)CC(C)C)no1	0.491
CN(CC(O)C(F)(F)F)C(=O)Nc1cccc(Cn2cccn2)c1 (stereo not given)	-3.22
Cc1c(NC(=O)N(C)CCn2cnnc2)cccc1OC1CCCC1	-2.5
CN(CCO)Cc1cc(Cl)ccc1OCC(O)CN1CCCCCC1 (stereo not given)	0.752

Structure (SMILES)	Percent Effect [%]
CC(NC(=O)c1ccc(C(N)=O)cc1)c1cccc(N2CCOC2=O)c1 (stereo not given)	4.89
CCc1nnc(C(C)N2CCN(CCC(C)(C)C)CC2)o1 (stereo not given)	8.59
CN(C)c1ncccc1NC(=O)COCC1CC1	2.89
COc1ccc(CN(C)Cc2c(C)noc2C)c(Br)c1OC	2.55
COc1cccc(NC(=O)CN(C(C)C)C2CC2)c1	-0.663
CN(C)c1ccc(C(=O)Nc2ccn(CC(N)=O)n2)cn1	10.9
CSC1(CNC(=O)NCc2sccc2C)CCOCC1	-1.64
O=C(c1c(F)cccc1F)N1CCC[C@@H]1Cn1c(=O)oc2ccccc21	23.1
CCN(CCCNC(=O)Nc1ccccc1C(C)C)S(C)(=O)=O	11
COc1ccc(C2CN(c3cc(C)ncn3)CCN2C(C)=O)cc1 (stereo not given)	21.4
CN(C)Cc1cn(-c2ccccc2C(=O)NCC2CCCCN2C)cn1 (stereo not given)	-15.9
Cc1ccccc1C(=O)NC[C@@H]1CCN(C(=O)C2(O)CCCC2)C[C@H]1O	2.29
CCC(C)Oc1ccc(CNCCNC(C)=O)cc1OC (stereo not given)	2.89
COc1ccccc1C(C)(C)NC(=O)Nc1ccc(F)c(C(N)=O)c1	-5.46
CCc1nsc(N2CCCN(CC(=O)N(C)C3CC3)CC2)n1	7.28
CCc1ccc(C(=O)NC2CCCN(c3ccn(C)n3)C2=O)o1 (stereo not given)	-0.669
CSCC[C@H](NC(C)=O)C(=O)N(C)Cc1ccc(-n2cccn2)cc1	-8.05
O=C1OCCCN1Cc1nc(-c2ccc(N3CCCCC3)cc2)no1	-1.59
Cc1cc(C)n(CCN2CCC(N(C)Cc3nnc(C)n3C)C2)n1 (stereo not given)	3.54
CC(C(=O)N1CCC(c2[nH]ncc2-c2ccccc2)CC1)n1cncn1 (stereo not given)	-1.59
